# Compound activity deposited in PubChem BioAssay by The Scripps Research Institute Molecular Screening Center.
# GPR151 activ – activators of human GPR151 | Q8TDV0 | PathHunter beta-arrestin GPR151 cells, luminescence | activation, % at 11.2 µM | actives 1% (n = 650,000) | AID 1508602; in the data active = activation above about 4.9%;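 also: 0% = median of compound wells and 100% = cells with positive control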
# FBW7 activator – human FBW7 E3 ligase activation, primary screen; normalized activity (activation), % at 26.1 µM; AlphaScreen FBW7–phospho-cyclin E peptide binding, activator screen; Q969H0; actives 0.13% (n = 650,000); in the data active = normalized activity above about 1.9%;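 also: purified mutant Fbw7 with reduced substrate affinity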
# Target sequence (Q969H0 whole entry, looked up): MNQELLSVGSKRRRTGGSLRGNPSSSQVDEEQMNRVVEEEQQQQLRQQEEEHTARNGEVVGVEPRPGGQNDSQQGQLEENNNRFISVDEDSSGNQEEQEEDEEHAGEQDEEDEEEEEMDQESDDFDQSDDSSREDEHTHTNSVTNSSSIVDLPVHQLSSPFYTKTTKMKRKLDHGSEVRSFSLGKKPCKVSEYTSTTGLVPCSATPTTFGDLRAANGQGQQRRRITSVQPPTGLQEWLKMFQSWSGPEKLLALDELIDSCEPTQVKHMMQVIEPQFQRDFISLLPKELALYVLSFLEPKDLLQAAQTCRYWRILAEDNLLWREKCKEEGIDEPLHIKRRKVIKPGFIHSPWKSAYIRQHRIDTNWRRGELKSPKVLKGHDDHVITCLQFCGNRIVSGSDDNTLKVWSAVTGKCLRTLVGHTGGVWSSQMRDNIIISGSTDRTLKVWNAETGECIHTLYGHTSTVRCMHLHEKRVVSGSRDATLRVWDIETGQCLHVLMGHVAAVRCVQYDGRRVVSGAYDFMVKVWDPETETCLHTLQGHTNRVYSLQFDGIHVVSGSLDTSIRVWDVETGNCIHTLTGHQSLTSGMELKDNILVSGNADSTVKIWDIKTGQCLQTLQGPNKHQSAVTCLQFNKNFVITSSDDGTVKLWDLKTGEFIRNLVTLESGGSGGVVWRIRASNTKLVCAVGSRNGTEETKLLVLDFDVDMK
# TEAD-YAP block – TEAD-YAP interaction inhibition; inhibition, % at 9.12 µM; HEK-TIYL cells, TEAD-Gal4/YAP UAS-luciferase luminescence; actives 1.4% (n = 640,000); in the data active = inhibition above about 32%;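 also: 0% = median of test compound wells and 100% = reference inhibitor wells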
# MITF inh – inhibitors of human MITF. AlphaScreen MITF homodimerization, bead proximity signal. inhibition, % at 2.6 µM. actives 0.91% (n = 650,000). O75030. AID 1259374; in the data active = inhibition above about 50%;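 also: 0% = vehicle wells with protein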
# Starred values were filed as active, the others as inactive. This is a sample that favours compounds with a hit; in the whole collection about 3.4% have one here.
SMILES,GPR151 activ,FBW7 activator,TEAD-YAP block,MITF inh
Cc1cccc(CC(=O)Nc2cnn(-c3cccc(C(=O)N4CCNC(=O)CC4)c3)c2)c1,4,4.3*,6,39
O=C(Nc1sc2c(c1-c1nc3ccccc3s1)CCCC2)c1ccc(S(=O)(=O)N2CCCCC2)cc1,1,0,-3,-8
Cc1cccc(-n2ncc3c(Nc4cccc(C)c4C)ncnc32)c1,0,0,42*,-5
O=C(Cn1cncn1)N/N=C/c1cc(Br)ccc1O,-1,-1,17,57*
COc1cccc(C2=CC(c3cc(OC)ccc3OC)n3ncnc3N2)c1 (stereo not drawn),0,0,50*,24
CCOc1cc(/C=C2\C(=O)ON=C2c2ccccc2)ccc1OC,-1,0,-10,58*
CCN(CC)C(=O)C1CCCN(c2nc(NCCN3CCOCC3)c3ncn(-c4ccsc4)c3n2)C1 (stereo not drawn),1,0,36*,12
CCOC(=O)c1sc(C)c2c1NC(c1ccc(Cl)cc1)N(C1CCCCC1)C2=O (stereo not drawn),1,0,-4,-8
CCc1ccc(S(=O)(=O)Nc2cc3c(C(C)=O)c(C)oc3c3ccccc23)cc1,1,1,56*,7
O=C(NCCc1ccccc1)NCc1nnnn1-c1cccc(F)c1,0,0,18,-9
CC1C(=O)C(=O)/C(=C\c2ccccc2)C1=O (stereo not drawn),1,0,0,82*
CCn1c2ccccc2c2cc(CN3CCN(C(=O)c4cccc(OC)c4OC)CC3)ccc21,1,0,-2,19
COC(=O)Cn1cc(/C=C(/C#N)C(=O)Nc2ccccc2)c2ccccc21,0,0,2,2
CCCCOC(=O)C1=C(C)NC2=C(C(=O)CCC2)C1c1cccc(Cl)c1 (stereo not drawn),1,0,7,-10
CCCn1c(=O)c2c(nc3n(-c4ccc(C(=O)OCC)cc4)c(C)c(C)n23)n(C)c1=O,1,0,-6,-11
COc1cccc(C(=O)C[n+]2cc(-c3ccc(F)cc3)n(C)c2N)c1,-1,0,85*,0
CCOC(=O)c1cccc(NC(=O)c2ccccn2)c1,-4,0,-36,0
Cc1nn(C)c(C)c1-c1nc(NCCO)c2ncn(-c3ccsc3)c2n1,0,0,43*,8
CCCOc1ccc(C(=O)NN)cc1OC,-2,1,47*,15
COc1cc(C2NC(C(=O)O)CS2)ccc1OCc1c(Cl)cccc1Cl (stereo not drawn),0,0,1,4
Cc1cccc(Oc2nc3ccccn3c(=O)c2/C=C(\C#N)C(N)=O)c1,-6,0,7,6
C/C(=N\NS(=O)(=O)c1ccc(C)cc1)c1c(O)c2ccccc2oc1=O,0,0,2,13
Cc1ccc2[nH]c3c(c2c1)CCNC31CCN(C(=O)N[C@@H](C)c2ccccc2)CC1,1,0,-16,16
O=C(N/N=C/c1ccc(O)cc1O)c1ccccc1O,-1,-1,52*,4
COc1ccc(NC(=O)C(=S)NCCc2ccccc2)cc1,-1,0,-7,17
SMILES,GPR151 activ,FBW7 activator,TEAD-YAP block,MITF inh
CCNc1cc(N(CC)CCO)c2noc3c2c1C(=O)c1ccccc1-3,-2,-1,7,47
Cc1nc(-c2cccc(C(F)(F)F)c2)cc(N2CCOCC2)n1,2,1,-64,13
O=c1n(-c2ccccc2)c(=O)n(Cc2ccccc2F)n1Cc1ccccc1F,0,0,4,-4
CC(C)C(=O)Nc1nc2ccc(F)cc2s1,0,0,-42,-1
COc1ccc(NC(=O)c2sc3nc(-c4cccs4)ccc3c2N)c(OC)c1,-1,1,4,9
Cc1ccccc1NC(=O)CCC(=O)N/N=C/c1cc(Br)cc([N+](=O)[O-])c1O,-1,0,9,-38
CC(C)N(CCNc1nc(Nc2ccc(-n3ccnc3)cc2)nc2c1ncn2-c1ccsc1)C(C)C,1,0,51*,15
c1ccc2c(-c3cc(NC4CC4)ncn3)csc2c1,-1,0,35*,13
COCCNC(=O)C1CC(c2ccc(OC)c(OC)c2)=NO1 (stereo not drawn),0,0,-2,-9
S=c1[nH]c2ccccc2n1CCOc1ccc(Cl)cc1,-2,0,-11,-1
Fc1ccc(-n2ncc3c(N4CCCCCC4)ncnc32)cc1,2,1,28,8
Cc1c(Cc2ccccc2)c(N2CCC(C)CC2)n2c(nc3ccccc32)c1C#N,0,0,5,13
COc1ccc(C[C@@H](N)c2nc3ccc(-c4cn[nH]c4)cc3c(=O)[nH]2)cc1,0,0,53*,24
Cc1onc(-c2c(Cl)cccc2Cl)c1C(=O)NCCc1ccccc1,-1,1,-1,13
COC(=O)c1nn(-c2ccc(C)c(C)c2)cc1O,-6,0,54*,-1
O=C(Nc1cccc2ccc(-n3ccnc3)nc12)c1ccccc1Cl,1,2.3*,9,2
Cc1[nH]c2ccccc2c1C(=O)CNC1=NCCS1,-1,0,7,22
Cc1cc(C(=O)N/N=C2\CCCC(=O)C2)c2ccccc2n1,0,0,40*,-7
CCOC(=O)c1c(NC(=O)CSc2nnc(CNC(=O)c3ccccc3OC)n2C)sc2c1CCCC2,-1,0,-2,-3
CCOc1ccc(-n2c(-c3ccccc3)c[n+]3c2CCCCC3)cc1,-1,0,66*,19
CC(=O)c1ccc(NC(=O)Cn2c(-c3nonc3N)nc3ccccc32)cc1,0,0,5,4
O=S(=O)(Cc1ccc(Cl)cc1)Nc1ccc2c(c1)OCCO2,0,0,41*,3
CCCCc1ccc(/C(C)=N/Nc2nc(C)cc(=O)[nH]2)cc1,0,0,-3,0
O=C(Nc1nnc(S(=O)(=O)N2CCc3ccccc32)s1)c1ccco1,2,0,2,1
N#Cc1ccc(Cn2c(-c3cncs3)nc3ccccc32)cc1,0,0,-16,13
CCC(C)CN1CCc2nnc(CNC(=O)Cc3cccc(F)c3)n2CC1 (stereo not drawn),0,0,4,1
CN1CCCCC1C(=O)N/N=C/c1c(O)ccc2ccccc12 (stereo not drawn),2,0,78*,84*
O=C(Nc1ccc2c(c1)CCCN2C(=O)c1cccs1)NC(c1ccccc1)c1ccccc1,0,0,45*,-1
Cc1ccc(CNC(=O)CNC(=S)N(Cc2ccc(F)cc2)C2CCCCC2)cc1,1,1,3,4
Oc1c(C(c2cccs2)N2CCOCC2)ccc2cccnc12 (stereo not drawn),2,-1,77*,61*
